Source: PMC4552634, “A New Set of Chemical Starting Points with Plasmodium falciparum Transmission-Blocking Potential for Antimalarial Drug Discovery” (PLoS ONE, 2015)
Out of some 13,000 compounds screened, about 3,200 (25%) showed an effect of 50% or more. This is one part of the list.

Test system: P. falciparum stage V gametocytes
Set-up: BacTiter-Glo ATP luminescence viability of purified stage V gametocytes in 384-well plates, per cent inhibition versus DMSO
Conditions: 48 h, 5 µM; inhibitor

In order of rising “% Inhibition” value:
1. Brc1cc(Br)c2c(c1)C(NCCCNc1nc3ncccc3[nH]1)CCN2 (stereo not drawn) [TCMDC-140066]  -91.96%
2. COc1ccc(N2CCN(c3nc(N)c4cc(OC)c(OC)cc4n3)CC2C)cc1 (stereo not drawn) [TCMDC-131887]  -85.18%
3. COc1cc(C(=O)NC2CCN(Cc3ccccc3)CC2)ccc1-c1nc2cc(Cl)c(Cl)cc2[nH]1 [TCMDC-140078]  -56.44%
4. CCCCSc1ccc2nc(-c3c[nH]c4ccc(C#N)cc34)cn2c1 [TCMDC-134704]  -54.07%
5. CCCC(C)Nc1nc(C)cc(N[C@@H](Cc2ccccc2)C(=O)NCCOc2ccccc2)n1 (stereo partly drawn) [TCMDC-134765]  -43.65%
6. CCCCCN1CCCCC(NS(=O)(=O)c2ccc(C(=O)Nc3ccc(C(F)(F)F)cc3)cc2)C1 (stereo not drawn) [TCMDC-133681]  -39.58%
7. CCCCNc1c(C(=O)OCC)c(C)nc2c1[nH]c1ccccc12 [TCMDC-131541]  -37.58%
8. CC(C)(C)c1ccc(C(=O)NC2CCC(CCN3CCc4ccc(S(C)(=O)=O)cc4CC3)CC2)cc1C(F)(F)F (stereo not drawn) [TCMDC-141428]  -32.14%
9. CCc1c(C)nc(-n2nc(C)cc2NC(=O)CC(c2ccccc2)c2ccccc2)[nH]c1=O [TCMDC-124933]  -29.94%
10. Cc1cccc(CN2CCC(C(=O)Nc3ccc(-c4nc5ccccc5[nH]4)cc3)CC2)n1 [TCMDC-124614]  -28.63%
11. COc1ccc(Cl)cc1N1CCN(CCCNC(=O)c2ccc(-c3nc4cc(Cl)c(C)cc4[nH]3)c(F)c2)CC1 [TCMDC-140030]  -22.25%
12. CN1CCc2ccc(NC(=O)Nc3cccc(C(=O)c4ccccc4)c3)cc2C1 [TCMDC-139177]  -22.18%
13. Cc1[nH]c2cc(Cl)ccc2c1C1=CCN(CCN2CCOc3c(Br)cccc3C2=O)CC1 [TCMDC-140966]  -20.54%
14. CC(=O)c1ccc(NC(=O)Nc2ccc3nccc(N4CCN(C)CC4)c3c2)cc1 [TCMDC-139331]  -18.7%
15. COC(=O)C(NC(=O)c1ccc(-c2ccc(-c3nc4ccccc4[nH]3)s2)cc1)c1ccc(O)cc1 (stereo not drawn) [TCMDC-132371]  -16.97%
16. COc1ccc(NS(=O)(=O)c2ccc(C(=O)Nc3ccc(C(F)(F)F)cc3)cc2)cc1N1CCN(CC2CC2)CC1 [TCMDC-141778]  -16.52%
17. O=C(Nc1cccc(-c2ccc(-c3nc4ccccc4[nH]3)cc2)c1)c1ccncc1 [TCMDC-136962]  -14.71%
18. CCn1c(-c2nonc2N)nc2cnc(Oc3cccc(NC(=O)c4ccc(OCCN5CCCCC5)cc4)c3)cc21 [TCMDC-135778]  -14.59%
19. COc1cc2nc(N3CCN(c4cc(C)ccc4C)CC3)nc(N)c2cc1OC [TCMDC-125298]  -12.09%
20. CCCCc1ccc(C(=O)NC2CCN(C[C@H](O)c3ccnc4ccc(OC)cc34)CC2)cc1 [TCMDC-141040]  -10.19%
21. Cc1noc(C)c1-c1cccc(CNCc2ccc(-c3cccc(-c4nc5cc(C(F)(F)F)ccc5[nH]4)c3)cc2)c1.O=C(O)C(F)(F)F [TCMDC-133051]  -9.881%
22. COc1cc2nc(N3CCC(CNC(=O)c4cc(Br)c(Br)s4)CC3)nc(N)c2cc1OC.O=C(O)C(F)(F)F [TCMDC-138213]  -9.659%
23. Cc1cc(N[C@@H](Cc2ccccc2)C(=O)NCCOc2ccccc2)nc(NCC2CCCCC2)n1 [TCMDC-134933]  -5.307%
24. O=C(NC1CCN(Cc2ccccc2)CC1)c1ccc(-c2nc3cc(Cl)c(Cl)cc3[nH]2)s1 [TCMDC-140086]  -3.887%
25. Cc1cc(N[C@@H](Cc2ccccc2)C(=O)NCCOc2ccccc2)nc(NCc2ccccc2C)n1 [TCMDC-134906]  -0.6796%
26. C/C=C1/CN2CC[C@H]1C[C@H]2[C@H](O)c1ccnc2ccc(OC)cc12 [TCMDC-138265]  0.1494%
27. COc1cc2nc(N3CCC(CNC(=O)c4cc5ccccc5s4)CC3)nc(N)c2cc1OC [TCMDC-138189]  0.3187%
28. COc1ccc2nccc([C@@H](O)CN3CCC(NCc4ccc5nc[nH]c(=O)c5c4)CC3)c2c1 [TCMDC-140981]  0.6377%
29. CCCc1cc(Cc2cnc(N)nc2N)cc(CCC)c1OCCCCC(=O)OCC [TCMDC-137294]  0.6782%
30. CCOC(=O)CCCCOc1c(OC)cc(Cc2cnc(N)nc2N)cc1OC [TCMDC-137291]  2.332%
31. COc1ccc(CN2CCN(CCCCNC(=O)c3ccc(NC(=O)c4ccc(Cl)cc4)cc3)CC2)c(OC)c1 [TCMDC-138280]  2.758%
32. Cc1ccc(-c2ccc(Cl)cc2Oc2cnc(N)nc2N)o1 [TCMDC-132599]  4.58%
33. COc1ccc(CN2CCCN(Cc3cccc(C(=O)Nc4ccc(C(C)(C)C)cc4)c3)CC2)cc1 [TCMDC-135986]  5.589%
34. CN(C)C(=O)n1cnc(S(=O)(=O)N(C)c2ccc(Cl)cc2)n1 [TCMDC-134395]  5.684%
35. Cc1cc(N[C@@H](Cc2ccccc2)C(=O)NCCOc2ccccc2)nc(Nc2ccccc2)n1 [TCMDC-134735]  6.483%
36. COc1cc2nc(N3CCN(C(=O)c4ccc(N(C(=O)OC(C)(C)C)C(=O)OC(C)(C)C)cc4)CC3)nc(N)c2cc1OC [TCMDC-131899]  9.334%
37. O=C(c1cccs1)N1N=C(c2cccs2)CC1c1cccc([N+](=O)[O-])c1 (stereo not drawn) [TCMDC-123688]  10.72%
38. COc1ccc(CC2(c3ccc(F)cc3)N=C(N)N(CCCc3cccnc3)C2=O)cc1 (stereo not drawn) [TCMDC-136541]  12.34%
39. NC(=O)Nc1ccc2c(Nc3ccc(OCc4ccccc4)cc3)ncnc2c1 [TCMDC-131937]  13.28%
40. COc1cc2sc(=NC(=O)c3cccc([N+](=O)[O-])c3)n(C)c2cc1OC [TCMDC-123526]  16.54%
41. Cc1cccc(CNc2nc(C)cc(N[C@@H](Cc3ccccc3)C(=O)NCCOc3ccccc3)n2)c1 [TCMDC-134888]  18.91%
42. COc1cc2nc(N(C)C3CCN(Cc4ccccc4)CC3)nc(N)c2cc1OC [TCMDC-131894]  19.02%
43. O=C(Cc1cccnc1)Nc1cccc(-c2cccc(-c3nc4ccc(C(F)(F)F)cc4[nH]3)c2)c1 [TCMDC-136815]  21.33%
44. Cc1ccc2sc(N(CCCn3ccnc3)C(=O)c3ccco3)nc2c1C [TCMDC-124922]  21.61%
45. CCN1CCC(N2CCC(C(=O)Nc3cccc(-c4cccc(Cl)c4)c3)CC2)CC1 [TCMDC-124650]  24.3%
46. Cc1cc(N[C@@H](Cc2ccccc2)C(=O)NCc2cccs2)nc(NCCOc2ccccc2)n1 [TCMDC-134758]  28.84%
47. COc1cc2nc(NCc3nc4ccccc4[nH]3)nc(N)c2cc1OC.Cl [TCMDC-131892]  36.75%
48. Cc1cc(N[C@@H](Cc2ccccc2)C(=O)NCCOc2ccccc2)nc(NCCc2ccccc2)n1 [TCMDC-134869]  38.23%
49. CC1(C)N=C(N)N=C(N)N1OCc1cccc2c1ccc1ccccc12 [TCMDC-131327]  39.55%
50. Cc1cc(N[C@@H](CC(C)C)C(=O)NCCOc2ccccc2)nc(NCCOc2ccccc2)n1 [TCMDC-134761]  40.02%
51. CC(C)c1cc(C(=O)N[C@@H](Cc2ccccc2)[C@H](O)CNC2CCCCC2)cc(N2CCCC2=O)c1 [TCMDC-138861]  41.96%
52. Cc1cc(N[C@@H](CC(C)C)C(=O)NCCOc2ccccc2)nc(NCCc2ccc(F)cc2)n1 [TCMDC-134795]  47.6%
53. CC1CCC(C(C)C)C(OC(=O)CSc2nnc3c(n2)[nH]c2ccccc23)C1 (stereo not drawn) [TCMDC-124002]  54.66%
54. Cc1cc(N[C@@H](Cc2ccccc2)C(=O)NCCOc2ccccc2)nc(NCCc2cccs2)n1 [TCMDC-134813]  64.23%
55. Cc1cc(N[C@@H](Cc2ccccc2)C(=O)NCCOc2ccccc2)nc(NCCc2ccc(F)cc2)n1 [TCMDC-134789]  64.78%
56. Cc1cc(N[C@@H](Cc2ccccc2)C(=O)NCCc2ccccc2)nc(NCCOc2ccccc2)n1 [TCMDC-134879]  65.02%
57. Cc1cc(N[C@@H](Cc2ccccc2)C(=O)NCCOc2ccccc2)nc(NCCc2ccccn2)n1 [TCMDC-134748]  75.62%
58. Cc1cc(N[C@@H](Cc2ccccc2)C(=O)NCCOc2ccccc2)nc(NCCOc2ccccc2)n1 [TCMDC-134759]  76.97%
59. COc1cc2nc(NC3CCN(Cc4ccccc4)CC3)nc(N)c2cc1OC [TCMDC-131886]  84.09%
60. Cc1cc(N[C@@H](CC(C)C)C(=O)NCCOc2ccccc2)nc(NCCc2ccccc2)n1 [TCMDC-134871]  94.75%
61. COc1cc2nc(N3CCN(C(=O)c4cccc(I)c4)CC3)nc(N)c2cc1OC [TCMDC-131895]  98.03%
62. CCn1c(-c2nonc2N)nc2c(-c3cc4ccccc4s3)ncc(C(=O)N3CCC(N)C3)c21 (stereo not drawn) [TCMDC-135281]  101.1%
63. COc1cc2nc(N3CCN(C(=O)c4c(Cl)nsc4-c4ccccc4Cl)CC3)nc(N)c2cc1OC.O=C(O)C(F)(F)F [TCMDC-138186]  103.1%
64. COc1cc2nc(NCC3CCN(c4nc(N)c5cc(OC)c(OC)cc5n4)CC3)nc(N)c2cc1OC [TCMDC-138723]  112.2%
65. CC(=O)c1ccc2nc[nH]c(=O)c2c1 [TCMDC-138172]  115.1%
66. COc1cc2nc(N3CCN(c4nc(N)c5cc(OC)c(OC)cc5n4)CC3)nc(N)c2cc1OC [TCMDC-123865]  116.7%
